# Data published in PubChem BioAssay (NCI).
# Compounds without any hit were thinned out: in the full panel of roughly 79,000, 15% have a hit. Values without a mark were called inactive. Active and inactive are the calls of the source. Cut-off read from the data, not from the text of the source: active = growth inhibition above about 70%; inactive = the rest.
# What was measured:
# [1] = NCI Yeast Anticancer Drug Screen. Data for the rad52 strain (AID 147);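 note: 0% = growth of vehicle-treated control cultures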; settings: S. cerevisiae rad52 mutant growth inhibition, hits give high values
# Outline: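 Here a repair-compromised yeast strain receives each compound; its growth is then quantified and normalised to vehicle-only controls.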
# [2] = NCI Yeast Anticancer Drug Screen. Data for the wt1 strain (AID 149);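 note: 0% = growth of vehicle-treated wt1 cultures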; settings: S. cerevisiae wt1 strain (SPY 50644) growth inhibition, hits give high values
# Outline: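 Yeast wt1 strain exposed to compounds; growth inhibition measured relative to vehicle-treated controls.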
# [3] = NCI Yeast Anticancer Drug Screen. Data for the rad50EPP+ strain (AID 151);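 note: 0% = growth of vehicle-treated control cultures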; settings: S. cerevisiae rad50 mutant strain, hits give high values
# Outline: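 Read-out is yeast growth inhibition relative to vehicle; cells used were the rad50EPP+ strain.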
# [4] = NCI Yeast Anticancer Drug Screen. Data for the mgt1 strain (AID 153); settings: S. cerevisiae mgt1 mutant growth inhibition, hits give high values
# Outline: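 Measured: inhibition of mgt1 yeast growth by compound, normalized to vehicle-treated cultures.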
# [5] = NCI Yeast Anticancer Drug Screen. Data for the rad50 strain (AID 155);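 note: 0% = growth of vehicle-only cultures of the same strain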; settings: S. cerevisiae rad50 strain growth inhibition, hits give high values
# Outline: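 Yeast carrying a defined DNA repair defect were exposed to test compounds, and growth was compared with vehicle-treated controls to give percent inhibition.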
# [6] = NCI Yeast Anticancer Drug Screen. Data for the mec2-1 strain (AID 157); settings: S. cerevisiae mec2-1 strain, hits give high values
# Outline: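 Using mec2-1 yeast: add compound, measure growth, express inhibition versus vehicle-treated cultures.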
# [7] = NCI Yeast Anticancer Drug Screen. Data for the rad14 strain (AID 159);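 note: 0% = growth of vehicle-treated control cultures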; settings: S. cerevisiae rad14 strain growth inhibition, hits give high values
# Outline: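 Yeast cells carrying a defined DNA-repair defect were exposed to compounds, and growth inhibition was calculated relative to vehicle-treated control cultures.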
# [8] = NCI Yeast Anticancer Drug Screen. Data for the CLN2oe strain (AID 163);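 note: 0% = growth of vehicle-only control cultures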; settings: S. cerevisiae CLN2oe strain, hits give high values
# Outline: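 Whole-cell yeast growth assay. A strain engineered for altered cell-cycle control received compound, and inhibition relative to vehicle-treated cultures was recorded.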
# [9] = NCI Yeast Anticancer Drug Screen. Data for the cln2 rad14 strain (AID 165);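 note: 0% = growth equal to vehicle treated cultures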; settings: S. cerevisiae cln2 rad14 strain, hits give high values
# Outline: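 Yeast strain cln2 rad14, bearing defects in cell cycle control and DNA repair, serves as the test system; values reflect growth inhibition compared with vehicle.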
# [10] = NCI Yeast Anticancer Drug Screen. Data for the bub3 strain (AID 167); settings: S. cerevisiae bub3 mutant strain, hits give high values
# Outline: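 Compounds were applied to a genetically altered yeast strain carrying a cell-cycle control defect. Growth inhibition was scored against vehicle-treated controls.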
# [11] = NCI Yeast Anticancer Drug Screen. Data for the wt2 strain (AID 169);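 note: 0% = growth of vehicle-treated yeast cultures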; settings: S. cerevisiae wt2 strain growth inhibition, hits give high values
# Outline: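 Treated yeast vs. vehicle-treated yeast: growth inhibition determined.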
# [12] = NCI Yeast Anticancer Drug Screen. Data for the mlh1 strain (AID 171);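 note: 0% = growth of vehicle-treated control cultures of the same strain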; settings: S. cerevisiae mlh1 strain growth inhibition, hits give high values
# Outline: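 A yeast strain with a defined genetic lesion serves as the test organism. Cultures receive compound or vehicle, and growth is measured.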
# [13] = NCI Yeast Anticancer Drug Screen. Data for the sgs1 strain (AID 173);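 note: 0% = growth of vehicle-only control cultures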; settings: S. cerevisiae sgs1 mutant, hits give high values
# Outline: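 A genetically defined yeast mutant is incubated with the test compound, and its growth is compared to that of the same strain given vehicle.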
# [14] = NCI Yeast Anticancer Drug Screen. Data for the mlh1 rad18 strain (AID 175); settings: S. cerevisiae mlh1 rad18 strain growth inhibition, hits give high values
# Outline: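 Steps: expose repair-defective yeast to compound; measure growth; express inhibition against vehicle-treated controls.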
# [15] = NCI Yeast Anticancer Drug Screen. Data for the rad18 strain (AID 177); settings: S. cerevisiae rad18 mutant growth inhibition, hits give high values
# Outline: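 Measured value is growth inhibition of a yeast strain bearing a DNA repair alteration, referenced to vehicle-treated cells.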
# [16] = at 5.0 µM (retest, dose inferred, filed as 0.5)
# [17] = at 50.0 µM (retest, dose inferred, filed as 5.0)
structure (smiles),measurement,setting,value
CO[C@H]1C[C@](C)(O)Cc2cc3c(c(O)c21)C(=O)c1c(O)cc2c(c1C3=O)O[C@@H]1O[C@@]2(C)[C@H](O)[C@@H](N(C)C)[C@@H]1O,growth inhibition,[1]; at 1.2 µM,-22%
same,growth inhibition,[1]; at 3.7 µM,-13%
same,growth inhibition,[1]; at 11.0 µM,5%
same,growth inhibition,[1]; at 33.0 µM,60%
same,growth inhibition,[1]; at 100.0 µM,87% (active)
same,growth inhibition,[2]; at 1.2 µM,-38%
same,growth inhibition,[2]; at 3.7 µM,-38%
same,growth inhibition,[2]; at 11.0 µM,-39%
same,growth inhibition,[2]; at 33.0 µM,-44%
same,growth inhibition,[2]; at 100.0 µM,-37%
same,growth inhibition,[3]; at 1.2 µM,-28%
same,growth inhibition,[3]; at 3.7 µM,-5%
same,growth inhibition,[3]; at 11.0 µM,-9%
same,growth inhibition,[3]; at 33.0 µM,-12%
same,growth inhibition,[3]; at 100.0 µM,33%
same,growth inhibition,[4]; at 1.2 µM,-28%
same,growth inhibition,[4]; at 3.7 µM,-23%
same,growth inhibition,[4]; at 11.0 µM,-19%
same,growth inhibition,[4]; at 33.0 µM,-22%
same,growth inhibition,[4]; at 100.0 µM,-32%
same,growth inhibition,[5]; at 1.2 µM,-44%
same,growth inhibition,[5]; at 3.7 µM,-7%
same,growth inhibition,[5]; [16],-11%
same,growth inhibition,[5]; at 11.0 µM,17%
same,growth inhibition,[5]; at 33.0 µM,72% (active)
same,growth inhibition,[5]; [17],75% (active)
same,growth inhibition,[5]; at 50.0 µM,20.9%
same,growth inhibition,[5]; at 100.0 µM,85% (active)
same,growth inhibition,[6]; at 1.2 µM,-19%
same,growth inhibition,[6]; at 3.7 µM,-7%
same,growth inhibition,[6]; [16],-3%
same,growth inhibition,[6]; at 11.0 µM,-21%
same,growth inhibition,[6]; at 33.0 µM,-4%
same,growth inhibition,[6]; [17],-11%
same,growth inhibition,[6]; at 50.0 µM,-11.2%
same,growth inhibition,[6]; at 100.0 µM,-6%
same,growth inhibition,[7]; at 1.2 µM,-32%
same,growth inhibition,[7]; at 3.7 µM,-44%
same,growth inhibition,[7]; at 11.0 µM,-63%
same,growth inhibition,[7]; at 33.0 µM,-53%
same,growth inhibition,[7]; at 100.0 µM,-51%
same,growth inhibition,[8]; at 1.2 µM,-11%
same,growth inhibition,[8]; at 3.7 µM,-29%
same,growth inhibition,[8]; at 11.0 µM,-8%
same,growth inhibition,[8]; at 33.0 µM,-14%
same,growth inhibition,[8]; at 100.0 µM,-33%
same,growth inhibition,[9]; [16],25%
same,growth inhibition,[9]; [17],31%
same,growth inhibition,[9]; at 50.0 µM,21.9%
same,growth inhibition,[10]; at 1.2 µM,-15%
same,growth inhibition,[10]; at 3.7 µM,-11%
same,growth inhibition,[10]; [16],-2%
same,growth inhibition,[10]; at 11.0 µM,-30%
same,growth inhibition,[10]; at 33.0 µM,-31%
same,growth inhibition,[10]; [17],15%
same,growth inhibition,[10]; at 50.0 µM,-10.6%
same,growth inhibition,[10]; at 100.0 µM,-20%
same,growth inhibition,[11]; at 1.2 µM,-19%
same,growth inhibition,[11]; at 3.7 µM,-21%
same,growth inhibition,[11]; at 11.0 µM,-26%
same,growth inhibition,[11]; at 33.0 µM,-19%
same,growth inhibition,[11]; at 100.0 µM,-12%
same,growth inhibition,[12]; at 1.2 µM,-42%
same,growth inhibition,[12]; at 3.7 µM,-38%
same,growth inhibition,[12]; at 11.0 µM,-14%
same,growth inhibition,[12]; at 33.0 µM,-36%
same,growth inhibition,[12]; at 100.0 µM,-22%
same,growth inhibition,[13]; at 1.2 µM,-28%
same,growth inhibition,[13]; at 3.7 µM,-28%
same,growth inhibition,[13]; at 11.0 µM,-24%
same,growth inhibition,[13]; at 33.0 µM,-7%
same,growth inhibition,[13]; at 100.0 µM,2%
same,growth inhibition,[14]; [16],-19%
same,growth inhibition,[14]; [17],0%
same,growth inhibition,[14]; at 50.0 µM,73.2% (active)
same,growth inhibition,[15]; at 1.2 µM,-27%
same,growth inhibition,[15]; at 3.7 µM,-27%
same,growth inhibition,[15]; at 11.0 µM,-29%
same,growth inhibition,[15]; at 33.0 µM,-27%
same,growth inhibition,[15]; at 100.0 µM,-18%
NNc1c(F)c(F)cc(F)c1F,growth inhibition,[1]; at 1.2 µM,-11%
same,growth inhibition,[1]; at 3.7 µM,-19%
same,growth inhibition,[1]; at 11.0 µM,-21%
same,growth inhibition,[1]; at 33.0 µM,-11%
same,growth inhibition,[1]; at 100.0 µM,21%
same,growth inhibition,[2]; at 1.2 µM,-28%
same,growth inhibition,[2]; at 3.7 µM,-27%
same,growth inhibition,[2]; at 11.0 µM,-20%
same,growth inhibition,[2]; at 33.0 µM,-26%
same,growth inhibition,[2]; at 100.0 µM,-14%
same,growth inhibition,[3]; at 1.2 µM,2%
same,growth inhibition,[3]; at 3.7 µM,-1%
same,growth inhibition,[3]; at 11.0 µM,21%
same,growth inhibition,[3]; at 33.0 µM,54%
same,growth inhibition,[3]; at 100.0 µM,82% (active)
same,growth inhibition,[4]; at 1.2 µM,-17%
same,growth inhibition,[4]; at 3.7 µM,-23%
same,growth inhibition,[4]; at 11.0 µM,-17%
same,growth inhibition,[4]; at 33.0 µM,-6%
same,growth inhibition,[4]; at 100.0 µM,7%
same,growth inhibition,[5]; at 1.2 µM,-15%
same,growth inhibition,[5]; at 3.7 µM,-22%
same,growth inhibition,[5]; [16],-16%
same,growth inhibition,[5]; at 11.0 µM,-18%
same,growth inhibition,[5]; at 33.0 µM,-15%
same,growth inhibition,[5]; [17],8%
same,growth inhibition,[5]; at 50.0 µM,24.8%
same,growth inhibition,[5]; at 100.0 µM,25%
same,growth inhibition,[6]; at 1.2 µM,-37%
same,growth inhibition,[6]; at 3.7 µM,-35%
same,growth inhibition,[6]; [16],-11%
same,growth inhibition,[6]; at 11.0 µM,-38%
same,growth inhibition,[6]; at 33.0 µM,-20%
same,growth inhibition,[6]; [17],6%
same,growth inhibition,[6]; at 50.0 µM,33.1%
same,growth inhibition,[6]; at 100.0 µM,35%
same,growth inhibition,[7]; at 1.2 µM,-25%
same,growth inhibition,[7]; at 3.7 µM,-25%
same,growth inhibition,[7]; at 11.0 µM,-27%
same,growth inhibition,[7]; at 33.0 µM,-21%
same,growth inhibition,[7]; at 100.0 µM,-4%
same,growth inhibition,[8]; at 1.2 µM,0%
same,growth inhibition,[8]; at 3.7 µM,-4%
same,growth inhibition,[8]; at 11.0 µM,3%
same,growth inhibition,[8]; at 33.0 µM,18%
same,growth inhibition,[8]; at 100.0 µM,26%
same,growth inhibition,[9]; [16],21%
same,growth inhibition,[9]; [17],42%
same,growth inhibition,[9]; at 50.0 µM,46.9%
same,growth inhibition,[10]; at 1.2 µM,-11%
same,growth inhibition,[10]; at 3.7 µM,-18%
same,growth inhibition,[10]; [16],27%
same,growth inhibition,[10]; at 11.0 µM,-3%
same,growth inhibition,[10]; at 33.0 µM,10%
same,growth inhibition,[10]; [17],70% (active)
same,growth inhibition,[10]; at 50.0 µM,84.6% (active)
same,growth inhibition,[10]; at 100.0 µM,47%
same,growth inhibition,[11]; at 1.2 µM,-27%
same,growth inhibition,[11]; at 3.7 µM,-24%
same,growth inhibition,[11]; at 11.0 µM,-22%
same,growth inhibition,[11]; at 33.0 µM,-20%
same,growth inhibition,[11]; at 100.0 µM,-13%
same,growth inhibition,[13]; at 1.2 µM,-3%
same,growth inhibition,[13]; at 3.7 µM,8%
same,growth inhibition,[13]; at 11.0 µM,18%
same,growth inhibition,[13]; at 33.0 µM,32%
same,growth inhibition,[13]; at 100.0 µM,66%
same,growth inhibition,[15]; at 1.2 µM,-9%
same,growth inhibition,[15]; at 3.7 µM,-20%
same,growth inhibition,[15]; at 11.0 µM,-17%
same,growth inhibition,[15]; at 33.0 µM,-20%
same,growth inhibition,[15]; at 100.0 µM,6%
